# This is a sample that favours compounds with a hit; in the whole collection about 15% have one here.
# VP16 counter: counter-screen for ROR gamma inhibitors: Gal4-VP16 reporter; Drosophila S2 Gal4-VP16 UAS-luciferase, luminescence, 20 h; AID 2546; Potency, µM (series often up to 53.6 µM), for inactives: at the top dose activity, negative = inhibition, actives largely listed as inhibitors; 310,000 tested, 3.5% active;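 further: Gal4-VP16 expression switched on by copper sulfate through the metallothionein promoter; nearly all actives have a fitted effect of over 50% in size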
# ELG1 repair inh: blocks ELG1-dependent DNA repair in HEK293T cells | Potency, µM (doses to about 46.1 µM), for inactives: at the top dose activity change, negative = inhibition, usual class: inhibitors | 330,000 tested, 2.3% active | HEK293T ELG1-luciferase reporter, luminescence, 16 h; DNA damage induced by 5-fluorouridine; further: nearly all actives have a fitted effect of over 55% in size
#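 Reporter activity after DNA damage by 5-fluorouridine is monitored. Compound-treated cells incubate 16 hr at 37 °C, then ONE-Glo is added for 30 min before luminescence reading.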
# DT40 TDP1 no CPT: qHTS for Inhibitors of human tyrosyl-DNA phosphodiesterase 1 (TDP1): qHTS in cells in absence of CPT | DT40 Tdp1-/- hTDP1 cells, no CPT, ATP luminescence, 48 h | Potency, µM (doses to about 46.2 µM), inactives show at the highest dose activity change, negative = growth inhibition, usual class: inhibitors | 420,000 tested, 15% active; further: nearly all actives have a fitted effect of over 55% in size
#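 Growth kinetics read by CellTiter-Glo luminescence after ≥48 hr at 37 °C. Cells: DT40 Tdp1-/- stably carrying human TDP1, 400 per well, compound exposure in the absence of CPT (DMSO vehicle).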
# RORgamma inh: blocks mouse ROR gamma transcriptional activity | 310,000 tested, 5.4% active | Drosophila S2 Gal4-RORgamma UAS-luciferase reporter, 20 h | Potency, µM (highest dose often 53.6 µM), inactives show at the top dose activity change, negative = inhibition, most hits filed as inhibitors; further: nearly all actives have a fitted effect of over 60% in size
#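 Drosophila Schneider cells stably carrying a metallothionein-driven Gal4 DBD–ROR gamma fusion and a UAS-Photinus luciferase reporter were exposed to compound for 1 hr, then induced with copper sulfate (700 uM final) for 20 hr at ambient temperature before luminescence reading.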
# 12-LOX inh: ALOX12 (human) lipoxygenase inhibition | purified 12hLO, xylenol orange hydroperoxide absorbance | 580,000 tested, 1.1% active | P18054 | Potency, µM (series often up to 108 µM), for the others: at the top dose activity change, negative = inhibition, most hits filed as inhibitors | AID 1671190
# Target sequence (P18054 whole entry, looked up): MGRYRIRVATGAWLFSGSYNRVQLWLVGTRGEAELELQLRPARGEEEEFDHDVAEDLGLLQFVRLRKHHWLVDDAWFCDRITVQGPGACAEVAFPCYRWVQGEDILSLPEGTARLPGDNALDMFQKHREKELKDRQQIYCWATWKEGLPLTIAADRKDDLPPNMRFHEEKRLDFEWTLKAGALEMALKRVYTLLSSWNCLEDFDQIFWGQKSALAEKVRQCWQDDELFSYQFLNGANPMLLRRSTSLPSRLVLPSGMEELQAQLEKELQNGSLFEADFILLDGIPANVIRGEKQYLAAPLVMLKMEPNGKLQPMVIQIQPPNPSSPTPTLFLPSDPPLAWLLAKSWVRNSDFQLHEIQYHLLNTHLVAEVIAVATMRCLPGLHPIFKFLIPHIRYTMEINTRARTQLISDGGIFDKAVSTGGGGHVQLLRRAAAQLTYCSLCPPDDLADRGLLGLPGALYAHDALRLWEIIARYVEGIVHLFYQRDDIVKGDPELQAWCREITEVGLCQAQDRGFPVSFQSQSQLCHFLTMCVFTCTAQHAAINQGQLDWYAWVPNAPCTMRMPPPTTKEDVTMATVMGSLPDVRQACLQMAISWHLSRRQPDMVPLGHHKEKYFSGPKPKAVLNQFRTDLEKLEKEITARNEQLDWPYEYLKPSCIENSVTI
#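 Hydroperoxide product was detected by ferrous iron/xylenol orange as the 573 to 405 nm absorbance ratio. Arachidonic acid at 40 uM (final) was turned over for 30 min at room temperature by 150 nM human 12hLO, pH 7.0 Hepes buffer, after 15 min compound preincubation.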
# TDP1 cell CPT: DT40-hTDP1 cell growth loss with CPT. chicken DT40 Tdp1-/-;hTDP1 cells + 20 nM CPT, ATP luminescence, 48 h. Potency, µM (top dose mostly 46.2 µM), for the others: top-dose activity change, negative = growth inhibition, actives largely listed as inhibitors. 420,000 tested, 12% active; further: nearly all actives have a fitted effect of over 55% in size
#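 Cell growth measured by CellTiter-Glo luminescence after a minimum 48 h, 37 C compound exposure with 20 nM CPT in Tdp1-knockout DT40 cells stably expressing hTDP1, seeded 400/well; qHTS titration format.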
# Numbers without * were called inactive; u = inconclusive; x = not tested or not shown; ! = not active in a repeat; [ ] = remark or other dose. The call rests on the fitted dose curve; in most records, active means well fitted curve in the direction sought with a large enough effect; inconclusive means small, poorly fitted or top-dose-only effect, or another doubt; inactive means no such curve, though single readings can be large; an effect the other way counts as inactive or inconclusive. On the % scale 0 is the no-effect control and ±100 the full control effect; potency means the concentration at half of the fitted maximal effect.
SMILES,VP16 counter,ELG1 repair inh,DT40 TDP1 no CPT,RORgamma inh,12-LOX inh,TDP1 cell CPT
Cc1ccc(C23CC4CC(C2)CC(c2csc(NC(=O)c5ccccc5)n2)(C4)C3)cc1,x,x,x,x,-6%,x
CCCN1CCc2nc(SCC(=O)Nc3ccc(C)c(Cl)c3)[nH]c(=O)c2C1,-3%,u,18µM*,-23%,31%,u
O=Cc1[nH]c2ccccc2c1N(C(=O)CCl)c1ccccc1,-6%,u,15µM*,20%,25%,10µM*
COC(=O)[C@@]1(Cc2ccc(F)cc2)[C@H]2c3cc(C(=O)N4CCCC4)n(CCCNc4ncc(C(F)(F)F)cc4Cl)c3C[C@H]2CN1C(=O)c1ccccc1,2%,u,16µM*,34%,x,u
CCc1noc(C)c1C(=O)Nc1nc(-c2ccc(OC)cc2)cs1,x,-9%,13µM*,x,-17%,u
CCCc1cc(=O)oc2cc(C)c(CN3CCCC3)c(O)c12,0%,0%,16µM*,11%,u,u
COCCCN(C(=S)Nc1cc(C)cc(C)c1)C(C)c1ccncc1 (centres undefined),u,16%,-21%,13µM*,u,-5%
COCc1nc(NCCCc2c(C)noc2C)cc(C2CC(N)C2)n1 (centres undefined),x,x,x,x,10%,x
COc1ccccc1-c1cnc(C(O)c2ccc(F)c(C)c2)[nH]1 (centres undefined),x,x,-30%,x,12%,u
CC1(CNC(=O)c2ccc3ccccc3n2)CCOCC1,x,x,x,x,42%,x
CC(C)S(=O)(=O)N1CCC2(CC1)CC(N1CCN(c3ccccn3)CC1)CCO2 (centres undefined),x,x,x,x,36%,x
COc1ccc(C(C[N+](=O)[O-])c2c(C)cc3ccccn23)cc1 (centres undefined),-7%,-10%,18µM*,u,u,10µM*
CC(=O)c1ccc(NS(=O)(=O)c2cc(-c3cnc(C4CC4)o3)ccc2C)cc1,10%,-12%,u,11%,-1%,13µM*
COC[C@H]1CCCN1Cc1nc(C2(O)CCN(CCC(C)C)CC2)cs1,x,x,x,x,23%[176 µM],x
COc1cc2c(cc1OC)C(C)N(C(=S)Nc1ccccc1)CC2 (centres undefined),-14%,-3%,u,u,-8%,3%
CCCS(=O)(=O)N1CCC(C(=O)N2CCC(Cc3ccccc3)CC2)CC1,-4%,-14%,21µM*,12%,388%,18µM*
CCOc1ccccc1NC(=O)COC(=O)c1sc2cc(F)ccc2c1Cl,x,x,x,x,-2%,x
CCn1c(/N=C/c2ccccc2NS(=O)(=O)c2ccc(C)cc2)nc2ccccc21,-28%,-23%,u,5%,x,29µM*
Cc1cnc(NC(=O)C2CCN(c3ccc(C#N)cn3)CC2)s1,x,x,x,x,4%,x
COc1ccccc1CNC(=O)c1[nH]c(C)c(C(C)=O)c1C,-11%,-20%,u,17%,u,-24%
Cc1ccc(C)c(NCC(=O)c2ccc(Cl)cc2)c1,u,8%,u,u,35µM*,u
COc1ccc(CNC(=O)c2ccc3noc(-c4ccccc4)c3c2)cc1OC,x,x,x,x,-11%,x
CC(=O)Nc1ccc2c(c1)n(C)c(=O)n2C,0%,u,-3%,-1%,27%,3%
O=C(NCc1cccc(Cl)c1)C1CCCN(c2ncnc3c2nc2n3CCCCC2)C1 (centres undefined),-2%,u,12µM*,21%,-2%,-1%
Cc1cc(NC(=O)c2c(F)cccc2F)n(-c2nc3ccccc3[nH]2)n1,6.3µM*,u,11µM*,3.5µM*,26%,u
SMILES,VP16 counter,ELG1 repair inh,DT40 TDP1 no CPT,RORgamma inh,12-LOX inh,TDP1 cell CPT
COc1ccc(S(=O)(=O)N2CCCCC2c2cc(C(=O)Nc3ccc(F)c(Cl)c3)no2)cc1 (centres undefined),x,x,16µM*,x,-16%,16µM*
O=[N+]([O-])c1cc(C=Nc2ccc3ccccc3c2)ccc1Br,u,u,2.9µM*,20µM*,-18%,2.6µM*
O=c1c2ccccc2nnn1-c1ccccc1,x,x,-21%,x,1%,-1%
Cc1ccc(-c2c(NC(=O)c3cccc([N+](=O)[O-])c3)oc3ccccc3c2=O)cc1,x,x,x,x,-11%,x
Cc1ccc(/C=N/NC(=O)c2n[nH]c3c2CCCC3)cc1,8%,u,0.92µM*,-25%,248%,0.82µM*
COc1ccc(NC(=S)NCCN2CCOCC2)c(OC)c1,x,x,-11%,x,-24%,-7%
N#Cc1cccc(NC(=O)CCCCCCCC(=O)Nc2cccc(C#N)c2)c1,x,x,x,x,0%,x
CC1=C(C(=O)N(C)C)CC(CC(=O)NCC2CCCCC2)C(=O)N1Cc1ccccc1 (centres undefined),x,x,-14%,x,u,-13%
CCc1ccc(N2CC(c3noc(-c4cccc(OC)c4OC)n3)CC2=O)cc1 (centres undefined),x,x,x,x,12%,x
Cc1ccc(NC(=O)Cn2cc(S(=O)(=O)c3ccc(F)cc3)c(=O)c3cc(F)ccc32)cc1,u,6%,-36%,-4%,139%,u
Nc1c(C(=O)N/N=C/c2ccc(OCc3ccccc3)cc2)cnn1-c1ccccc1,u,0%,12µM*,-25%,0%,16µM*
CC(C)C(NC(=O)Cc1n[nH]c(=O)c2ccccc12)c1ccc(C(C)(C)C)cc1 (centres undefined),x,x,x,x,0%,x
O=C(/C=C/c1ccccc1)c1cccs1,-5%,x,9.4µM*,22µM*,x,6.7µM*
CCn1ccnc1CN(C)Cc1nc(Cc2cccc(C(F)(F)F)c2)no1,u,3%,-14%,18µM*,-2%,-3%
O=C(Nc1ccc(Cl)cc1)Nc1ccc(N2CCOCC2)cc1,9%,u,18µM*,21%,0%,u
CN1CCN(c2ccc(NC(=O)c3ccccc3F)nc2)CC1,x,x,x,x,-3%,x
CCOCCCNc1nc2cc(OC)c(OC)cc2c2nc(-c3ccccc3)nn12,x,x,6.5µM*,x,-2%,10µM*
CCc1cccc(C)c1NC(=O)c1cc(CN2CCCC2)on1,x,x,-19%,x,-10%,1%
Cc1ccccc1C(OCCN(C)C)c1ccccc1 (centres undefined),1%,-5%,u,19%,u,23µM*!
CCn1c(SCC(=O)Nc2nccs2)nnc1-c1cc2cccc(OC)c2o1,-3%,-2%,0%,-43%,-2%,3%
CCCOc1ccc(F)cc1-c1cc(C(=O)Nc2cc(OC)c(OC)c(OC)c2)[nH]n1,x,x,15µM*,x,2%,8.2µM*
O=C(CC(=O)c1ccccc1)c1ccccc1,7.9µM*,x,u,4µM*,3%,u
CC(C)(C)c1ccc(OCCC(=O)Nc2cccc(S(=O)(=O)N3CCCC3)c2)cc1,x,u,u,x,-16%,u

# Source: PubChem
